These results are taken from the OligoGym collection.
Further: reference of the scale not given here.

The first assay addresses PIP5KL1. Nature of the assay: pooled miR-30 sensor sort-seq; sequence = guide strand. Conditions: shRNA.
TTGATGTCATACCTCTCGGAGA returned a sensor-assay potency score (higher = more potent) of -1.04. TTTGATGTCATACCTCTCGGAG yielded a sensor-assay potency score (higher = more potent) of -0.872. Same read-out and setting: next, TTGGGCTCTCGACTCTTCCGGG: -0.549; TAATCCAGCACGTTGAGCTCCC: -0.232. Still for that read-out and setting: next, TATCAGGAGGCTGTAATCCAGC: -1.11; TTGAGCTCCCGGAGGAAGGTGG: -0.608; TATCCAGTTCCATCTGGCGGAG: -1.65. In the case of TTGCGGAGCCCGTAGACTGTGG, the sensor-assay potency score (higher = more potent) was -1.6. Sequence TGTCTTCCACAGGTGCTCCAGC showed a sensor-assay potency score (higher = more potent) of -0.631. TTTGGGCTCTCGACTCTTCCGG had a sensor-assay potency score (higher = more potent) of -0.891.

In the case of TAGCGCAGTGTCTTCCACAGGT, the sensor-assay potency score (higher = more potent) came out at 0.0204.

TACCTCTCGGAGATGCGGCCGG registered a sensor-assay potency score (higher = more potent) of -0.502.

A further assay concerns the target PITPNM3. Described as above. Conditions: shRNA.
With TTTGCTGAGACGCTTGCTGCTG, the sensor-assay potency score (higher = more potent) is -0.757. TCTTCGTGGATCTCGATGCTTC: the sensor-assay potency score (higher = more potent) was -0.715. Same read-out and setting: the value for TTCTCCTTGATGCTCGTCCAGT was -0.95. On the same count and under the same terms, the value for TTTGATGAAGCACTCCTGCATG was -0.502. TTCAGCAGCAATCACATCATTG displayed a sensor-assay potency score (higher = more potent) of -1.64. As for TTACGAAGCCACTTCTCCCGGG, the sensor-assay potency score (higher = more potent) was -0.085.

Consider TTCCTCGCTGTCTTCGTGGATC, for which the sensor-assay potency score (higher = more potent) was -1.05. Sequence TTGCTGAGACGCTTGCTGCTGG came in with a sensor-assay potency score (higher = more potent) of -0.433.
